Results on 39 targets are retold here after the supplement of paper PMC10849652.

The full data set covers some 8,800 targets. This sample favours those with a hit. About 0.5% of all pairs of compound and target were hits.

Sequence of UniProt Q96C36 (Q96C36 whole entry, looked up): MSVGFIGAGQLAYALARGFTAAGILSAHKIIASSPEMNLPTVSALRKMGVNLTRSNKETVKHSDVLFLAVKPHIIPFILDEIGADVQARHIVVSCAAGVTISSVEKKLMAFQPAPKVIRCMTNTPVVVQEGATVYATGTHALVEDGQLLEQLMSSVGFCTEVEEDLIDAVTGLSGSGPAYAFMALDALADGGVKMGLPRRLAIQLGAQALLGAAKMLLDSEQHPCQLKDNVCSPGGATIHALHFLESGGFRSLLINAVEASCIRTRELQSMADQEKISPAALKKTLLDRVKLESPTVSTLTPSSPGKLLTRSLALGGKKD
Sequence of UniProt Q9UHV9 (Q9UHV9 whole entry, looked up): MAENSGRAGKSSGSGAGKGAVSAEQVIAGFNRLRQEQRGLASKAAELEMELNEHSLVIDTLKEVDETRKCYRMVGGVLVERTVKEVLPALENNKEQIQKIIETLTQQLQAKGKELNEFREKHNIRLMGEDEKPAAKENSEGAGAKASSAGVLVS
Sequence of UniProt Q96PU8 (Q96PU8 whole entry, looked up): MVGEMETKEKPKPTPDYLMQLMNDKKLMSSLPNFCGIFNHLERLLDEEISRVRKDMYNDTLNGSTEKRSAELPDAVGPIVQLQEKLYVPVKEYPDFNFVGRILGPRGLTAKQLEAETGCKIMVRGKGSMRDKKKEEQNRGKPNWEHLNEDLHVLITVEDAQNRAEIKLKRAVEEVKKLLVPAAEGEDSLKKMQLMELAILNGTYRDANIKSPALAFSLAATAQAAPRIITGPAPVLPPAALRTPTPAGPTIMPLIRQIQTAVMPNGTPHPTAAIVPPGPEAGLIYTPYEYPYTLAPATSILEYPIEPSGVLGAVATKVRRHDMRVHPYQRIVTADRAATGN
Sequence of UniProt Q8WUM4 (Q8WUM4 whole entry, looked up): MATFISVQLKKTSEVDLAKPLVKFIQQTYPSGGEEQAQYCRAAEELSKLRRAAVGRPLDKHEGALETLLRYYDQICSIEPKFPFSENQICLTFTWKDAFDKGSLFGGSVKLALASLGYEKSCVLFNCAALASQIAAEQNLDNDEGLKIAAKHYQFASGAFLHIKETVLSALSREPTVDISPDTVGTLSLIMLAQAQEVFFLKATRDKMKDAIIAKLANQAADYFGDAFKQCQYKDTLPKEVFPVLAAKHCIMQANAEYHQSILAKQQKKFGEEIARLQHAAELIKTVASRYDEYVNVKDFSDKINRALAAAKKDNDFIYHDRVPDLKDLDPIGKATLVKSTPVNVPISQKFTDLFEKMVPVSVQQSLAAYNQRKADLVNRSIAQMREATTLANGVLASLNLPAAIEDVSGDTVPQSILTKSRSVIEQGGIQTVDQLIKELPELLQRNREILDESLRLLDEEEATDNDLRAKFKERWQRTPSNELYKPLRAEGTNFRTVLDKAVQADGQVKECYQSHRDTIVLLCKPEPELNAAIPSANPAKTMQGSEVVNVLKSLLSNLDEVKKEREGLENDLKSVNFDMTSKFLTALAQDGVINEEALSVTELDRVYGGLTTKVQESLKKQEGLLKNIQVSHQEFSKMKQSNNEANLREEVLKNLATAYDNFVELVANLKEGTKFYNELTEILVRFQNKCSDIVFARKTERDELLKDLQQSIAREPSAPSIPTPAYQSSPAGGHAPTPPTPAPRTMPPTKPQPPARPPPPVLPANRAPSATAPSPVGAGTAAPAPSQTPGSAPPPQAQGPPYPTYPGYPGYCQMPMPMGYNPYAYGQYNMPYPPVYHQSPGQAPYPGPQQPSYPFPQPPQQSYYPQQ
Sequence of UniProt Q9UBF8 (Q9UBF8 whole entry, looked up): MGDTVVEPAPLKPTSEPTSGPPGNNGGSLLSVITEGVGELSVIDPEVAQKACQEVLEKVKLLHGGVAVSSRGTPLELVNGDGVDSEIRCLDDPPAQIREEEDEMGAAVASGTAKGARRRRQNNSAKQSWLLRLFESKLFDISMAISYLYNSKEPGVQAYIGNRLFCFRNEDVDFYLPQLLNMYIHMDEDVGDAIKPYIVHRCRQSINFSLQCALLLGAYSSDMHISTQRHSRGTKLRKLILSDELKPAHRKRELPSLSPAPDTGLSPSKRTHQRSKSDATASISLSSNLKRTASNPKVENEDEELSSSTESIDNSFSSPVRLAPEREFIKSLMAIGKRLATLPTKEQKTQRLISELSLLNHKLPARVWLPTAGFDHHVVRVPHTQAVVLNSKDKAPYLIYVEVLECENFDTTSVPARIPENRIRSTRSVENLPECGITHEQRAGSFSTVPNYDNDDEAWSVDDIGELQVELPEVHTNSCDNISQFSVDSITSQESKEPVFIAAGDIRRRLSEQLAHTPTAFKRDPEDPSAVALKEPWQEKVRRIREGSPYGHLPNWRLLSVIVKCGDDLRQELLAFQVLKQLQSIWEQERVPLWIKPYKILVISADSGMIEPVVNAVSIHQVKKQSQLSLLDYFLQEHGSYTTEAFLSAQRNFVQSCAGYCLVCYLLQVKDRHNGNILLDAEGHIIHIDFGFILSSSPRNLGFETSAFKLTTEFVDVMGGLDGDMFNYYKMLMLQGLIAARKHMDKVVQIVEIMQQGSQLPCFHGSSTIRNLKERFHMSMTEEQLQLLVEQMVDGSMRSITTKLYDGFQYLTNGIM
Sequence of UniProt Q93100 (Q93100 whole entry, looked up): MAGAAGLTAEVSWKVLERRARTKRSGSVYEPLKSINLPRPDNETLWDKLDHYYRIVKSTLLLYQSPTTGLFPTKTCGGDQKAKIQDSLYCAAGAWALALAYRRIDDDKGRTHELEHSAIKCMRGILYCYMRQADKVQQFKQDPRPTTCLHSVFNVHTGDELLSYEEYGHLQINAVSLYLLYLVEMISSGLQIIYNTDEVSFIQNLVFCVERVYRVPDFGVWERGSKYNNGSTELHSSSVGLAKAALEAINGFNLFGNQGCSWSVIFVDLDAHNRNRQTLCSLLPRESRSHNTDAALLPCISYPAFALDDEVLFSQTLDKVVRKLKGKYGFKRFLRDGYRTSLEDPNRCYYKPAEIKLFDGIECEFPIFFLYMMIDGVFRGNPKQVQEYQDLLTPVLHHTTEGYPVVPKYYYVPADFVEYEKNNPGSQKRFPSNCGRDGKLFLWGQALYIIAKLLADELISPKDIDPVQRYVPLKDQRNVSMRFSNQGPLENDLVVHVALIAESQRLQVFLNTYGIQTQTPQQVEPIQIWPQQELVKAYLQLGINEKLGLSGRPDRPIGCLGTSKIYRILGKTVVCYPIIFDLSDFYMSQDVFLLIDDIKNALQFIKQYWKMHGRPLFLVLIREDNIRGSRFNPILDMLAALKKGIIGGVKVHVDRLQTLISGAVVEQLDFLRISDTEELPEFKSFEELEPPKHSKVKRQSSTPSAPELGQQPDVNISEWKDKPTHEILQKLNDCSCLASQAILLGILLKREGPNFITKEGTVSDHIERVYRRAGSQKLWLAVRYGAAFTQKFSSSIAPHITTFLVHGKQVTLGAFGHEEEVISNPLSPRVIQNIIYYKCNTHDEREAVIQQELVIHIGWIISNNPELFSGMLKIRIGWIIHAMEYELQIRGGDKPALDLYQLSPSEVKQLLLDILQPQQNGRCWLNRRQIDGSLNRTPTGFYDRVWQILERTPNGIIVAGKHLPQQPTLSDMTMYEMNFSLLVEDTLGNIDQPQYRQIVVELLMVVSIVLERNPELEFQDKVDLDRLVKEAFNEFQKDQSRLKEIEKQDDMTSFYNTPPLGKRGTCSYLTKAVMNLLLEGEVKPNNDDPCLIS
Sequence of UniProt Q05397 (Q05397 whole entry, looked up): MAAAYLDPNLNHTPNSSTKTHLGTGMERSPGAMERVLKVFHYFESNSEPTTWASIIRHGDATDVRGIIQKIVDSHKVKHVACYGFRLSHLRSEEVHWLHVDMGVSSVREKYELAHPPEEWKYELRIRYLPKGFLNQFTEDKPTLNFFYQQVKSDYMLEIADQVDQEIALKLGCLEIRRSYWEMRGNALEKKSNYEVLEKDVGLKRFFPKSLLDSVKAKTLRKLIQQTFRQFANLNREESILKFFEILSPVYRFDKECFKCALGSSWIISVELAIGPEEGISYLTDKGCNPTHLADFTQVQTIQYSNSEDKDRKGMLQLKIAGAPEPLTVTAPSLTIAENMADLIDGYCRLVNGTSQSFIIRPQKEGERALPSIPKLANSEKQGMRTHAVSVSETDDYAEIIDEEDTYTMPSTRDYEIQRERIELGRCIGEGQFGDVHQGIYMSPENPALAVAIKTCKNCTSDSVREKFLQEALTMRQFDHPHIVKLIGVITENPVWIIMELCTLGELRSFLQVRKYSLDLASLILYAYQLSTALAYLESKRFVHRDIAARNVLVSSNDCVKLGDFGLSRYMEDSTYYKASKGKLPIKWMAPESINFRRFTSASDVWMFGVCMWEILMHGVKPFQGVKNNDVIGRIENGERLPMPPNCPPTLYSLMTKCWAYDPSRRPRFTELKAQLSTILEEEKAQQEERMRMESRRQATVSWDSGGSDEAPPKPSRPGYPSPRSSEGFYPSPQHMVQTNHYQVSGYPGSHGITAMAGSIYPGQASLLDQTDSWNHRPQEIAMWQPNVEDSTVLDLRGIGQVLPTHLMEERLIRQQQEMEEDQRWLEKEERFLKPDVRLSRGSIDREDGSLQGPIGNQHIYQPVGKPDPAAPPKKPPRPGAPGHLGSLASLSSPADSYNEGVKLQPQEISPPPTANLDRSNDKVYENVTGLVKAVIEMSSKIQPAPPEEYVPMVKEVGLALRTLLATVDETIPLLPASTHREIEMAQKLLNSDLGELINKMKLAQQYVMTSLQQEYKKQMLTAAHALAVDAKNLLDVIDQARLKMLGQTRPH
Sequence of UniProt Q9H0N5 (Q9H0N5 whole entry, looked up): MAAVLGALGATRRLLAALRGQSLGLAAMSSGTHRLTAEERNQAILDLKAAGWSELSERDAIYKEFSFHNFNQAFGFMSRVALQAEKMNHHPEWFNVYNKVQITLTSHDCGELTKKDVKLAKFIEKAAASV
Sequence of UniProt Q9Y244 (Q9Y244 whole entry, looked up): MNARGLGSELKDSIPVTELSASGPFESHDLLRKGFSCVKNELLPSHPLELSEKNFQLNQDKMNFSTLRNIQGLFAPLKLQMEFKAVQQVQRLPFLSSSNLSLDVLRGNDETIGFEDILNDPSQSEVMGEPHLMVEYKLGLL

Compound in one assay: CC(C)C1=C2N=C(C=C(N2N=C1)NCC3=CC=CC=C3)NCCCCCCN
In words: log2 fold change, soluble protein after heating vs DMSO (PISA); higher = thermal stabilisation; K562 lysate, 10 uM; active = over 0.2 and 3.5 SD of the protein, either way, in both replicates (recomputed). In short, it runs like this:
(§1)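 A 30 min treatment with 10 μM compound was applied to crude K562 extract at 1 mg/mL protein in PBS pH 7.4 with 1 mM MgCl2. Heating for 3 min spanned 48°C-58°C, after which aliquots were pooled, adjusted to 0.5% NP-40 at 4°C and spun at 21,000xg for 90 min. TMTpro 16plex LC-MS/MS of the supernatant, with channel sums equalised, gave values recorded as log-two fold change in thermal stability against solvent controls, from duplicates.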
As for PFDN2 (UniProt Q9UHV9), the log2 fold change is 0.005 (inactive).

For the target PUM1 isoform 3 (UniProt Q14671), the log2 fold change was -0.035 (inactive).

On to POLR2G (UniProt P62487), for which the log2 fold change was -0.028 (inactive).

With PRKCSH (UniProt K7ELL7), the log2 fold change is 0.049 (inactive).

Take PTK2 (UniProt Q05397): the log2 fold change is -0.015 (inactive).

In the case of PCIF1 (UniProt Q9H4Z3), the log2 fold change was 0 (inactive).

On to PIK3C3 (UniProt Q8NEB9), for which the log2 fold change is 0.015 (inactive).

As for PDIA4 (UniProt P13667), the log2 fold change is 0.001 (inactive).

Take PDCD4 (UniProt Q53EL6): the log2 fold change was 0.007 (inactive).

Turning to QKI (UniProt Q96PU8), the log2 fold change was 0.029 (inactive).

On to PTS (UniProt Q03393), for which the log2 fold change was -0.041 (inactive).

In the case of POMP (UniProt Q9Y244), the log2 fold change was -0.013 (inactive).

As to POLD3 (UniProt Q15054), the log2 fold change was 0.035 (inactive).

For the target PI4KB (UniProt Q9UBF8), the log2 fold change is -0.004 (inactive).

Take PDE4DIP isoform 4 (UniProt Q5VU43): the log2 fold change was -0.061 (inactive).

Regarding PTPN6 isoform 4 (UniProt P29350), the log2 fold change was 0.019 (inactive).

As to PGLS (UniProt O95336), the log2 fold change was 0.001 (inactive).

Regarding PFKFB2 (UniProt O60825), the log2 fold change is -0.016 (inactive).

PSTPIP2 (UniProt Q9H939): the log2 fold change was 0.001 (inactive).

For PI4K2A (UniProt Q9BTU6), the log2 fold change is -0.006 (inactive).

For the target PLEKHO2 (UniProt Q8TD55), the log2 fold change is 0.006 (inactive).

PLIN2 (UniProt Q99541): the log2 fold change was -0.001 (inactive).

Take PHLDB1 (UniProt Q86UU1): the log2 fold change is -0.021 (inactive).

Consider PRKD3 (UniProt O94806), for which the log2 fold change was 0.03 (inactive).

On to PTPN23 (UniProt Q9H3S7), for which the log2 fold change is -0.019 (inactive).

As to PI4KA (UniProt P42356), the log2 fold change is -0.045 (inactive).

Take PUF60 isoform 2 (UniProt Q9UHX1): the log2 fold change is -0.174 (inactive).

Turning to PKP3 isoform 2 (UniProt Q9Y446), the log2 fold change is -0.006 (inactive).

As for PCBP2 isoform 3 (UniProt Q15366), the log2 fold change is -0.019 (inactive).

As to PTPN1 (UniProt P18031), the log2 fold change was 0.006 (inactive).

As to PPP2R3C (UniProt Q969Q6), the log2 fold change was -0.088 (inactive).

For PPT2 isoform 3 (UniProt Q9UMR5), the log2 fold change is -0.019 (inactive).

With PDCD6IP (UniProt Q8WUM4), the log2 fold change was 0.078 (inactive).

As to PCBD2 (UniProt Q9H0N5), the log2 fold change is 0.033 (inactive).

For PHKB isoform 3 (UniProt Q93100), the log2 fold change was -0.003 (inactive).

For the target PFN1 (UniProt P07737), the log2 fold change was -0.022 (inactive).

PIGO (UniProt Q8TEQ8): the log2 fold change is -0.068 (inactive).

On to PYCR2 (UniProt Q96C36), for which the log2 fold change is -0.007 (inactive).

With POGK (UniProt Q9P215), the log2 fold change was -0.012 (inactive).

Compound in another assay: CC1=C(C(CC(=O)N1)C2=CC=C(C=C2)C(F)(F)F)C(=O)NC3=C(C=C4C(=C3)C=NN4)F
Described as above. In short, it runs like this:
as §1
PFDN2 (UniProt Q9UHV9): the log2 fold change was 0.016 (inactive).

For PUM1 isoform 3 (UniProt Q14671), the log2 fold change is 0.032 (inactive).

As to POLR2G (UniProt P62487), the log2 fold change is -0.015 (inactive).

As for PRKCSH (UniProt K7ELL7), the log2 fold change is 0.006 (inactive).

Turning to PTK2 (UniProt Q05397), the log2 fold change was -0.024 (inactive).

PCIF1 (UniProt Q9H4Z3): the log2 fold change is 0.002 (inactive).

In the case of PIK3C3 (UniProt Q8NEB9), the log2 fold change was -0.032 (inactive).

As for PDIA4 (UniProt P13667), the log2 fold change was -0.01 (inactive).

PDCD4 (UniProt Q53EL6): the log2 fold change was 0.025 (inactive).

On to QKI (UniProt Q96PU8), for which the log2 fold change was 0.065 (inactive).

For PTS (UniProt Q03393), the log2 fold change is -0.117 (inactive).

For the target POMP (UniProt Q9Y244), the log2 fold change was 0.016 (inactive).

Consider POLD3 (UniProt Q15054), for which the log2 fold change was 0.019 (inactive).

Turning to PI4KB (UniProt Q9UBF8), the log2 fold change is -0.015 (inactive).

For the target PDE4DIP isoform 4 (UniProt Q5VU43), the log2 fold change is -0.032 (inactive).

For PTPN6 isoform 4 (UniProt P29350), the log2 fold change was 0 (inactive).

On to PGLS (UniProt O95336), for which the log2 fold change is -0.012 (inactive).

For the target PFKFB2 (UniProt O60825), the log2 fold change was 0.006 (inactive).

Turning to PSTPIP2 (UniProt Q9H939), the log2 fold change was -0.049 (inactive).

Turning to PI4K2A (UniProt Q9BTU6), the log2 fold change is -0.028 (inactive).

For the target PLEKHO2 (UniProt Q8TD55), the log2 fold change is 0.01 (inactive).

For PLIN2 (UniProt Q99541), the log2 fold change is 0.069 (inactive).

PHLDB1 (UniProt Q86UU1): the log2 fold change was 0.004 (inactive).

In the case of PRKD3 (UniProt O94806), the log2 fold change is 0.039 (inactive).

In the case of PTPN23 (UniProt Q9H3S7), the log2 fold change was -0.014 (inactive).

As for PI4KA (UniProt P42356), the log2 fold change is 0 (inactive).

Regarding PUF60 isoform 2 (UniProt Q9UHX1), the log2 fold change is -0.021 (inactive).

For PKP3 isoform 2 (UniProt Q9Y446), the log2 fold change was 0.014 (inactive).

In the case of PCBP2 isoform 3 (UniProt Q15366), the log2 fold change was -0.034 (inactive).

With PTPN1 (UniProt P18031), the log2 fold change is -0.005 (inactive).

Regarding PPP2R3C (UniProt Q969Q6), the log2 fold change was 0.021 (inactive).

Regarding PPT2 isoform 3 (UniProt Q9UMR5), the log2 fold change was -0.026 (inactive).

On to PDCD6IP (UniProt Q8WUM4), for which the log2 fold change was 0.009 (inactive).

Consider PCBD2 (UniProt Q9H0N5), for which the log2 fold change was 0.025 (inactive).

On to PHKB isoform 3 (UniProt Q93100), for which the log2 fold change was 0.008 (inactive).

As for PFN1 (UniProt P07737), the log2 fold change was -0.017 (inactive).

As to PIGO (UniProt Q8TEQ8), the log2 fold change was -0.041 (inactive).

Regarding PYCR2 (UniProt Q96C36), the log2 fold change is -0.026 (inactive).

As for POGK (UniProt Q9P215), the log2 fold change was 0.018 (inactive).
